In this experiment the target is furin, P09958. In words: furin cleavage Z-score vs untreated control; higher = more cleavage, active = 3.5 or more, inactive = 1 or less, 8 variable residues between constant flanks. The gist of the method:
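Read counts from sequencing released DNA gave abundance for each bead-bound 8-mer peptide–cDNA fusion cut by purified furin over 7.5, 15 or 30 min. The cleavage Z-score compares log counts with furin-free reactions after lowess adjustment and median absolute deviation scaling.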

We go through 43 sequences from the supplement of paper PMC3545927.

The list shows a part of the results. How many sequences the whole screen found active is unknown.
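Note: purified furin at 1:10 enzyme:substrate in 50 mM HEPES pH 7.5.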

Sequence of furin, P09958 (P09958 whole entry, the tested form may be a part): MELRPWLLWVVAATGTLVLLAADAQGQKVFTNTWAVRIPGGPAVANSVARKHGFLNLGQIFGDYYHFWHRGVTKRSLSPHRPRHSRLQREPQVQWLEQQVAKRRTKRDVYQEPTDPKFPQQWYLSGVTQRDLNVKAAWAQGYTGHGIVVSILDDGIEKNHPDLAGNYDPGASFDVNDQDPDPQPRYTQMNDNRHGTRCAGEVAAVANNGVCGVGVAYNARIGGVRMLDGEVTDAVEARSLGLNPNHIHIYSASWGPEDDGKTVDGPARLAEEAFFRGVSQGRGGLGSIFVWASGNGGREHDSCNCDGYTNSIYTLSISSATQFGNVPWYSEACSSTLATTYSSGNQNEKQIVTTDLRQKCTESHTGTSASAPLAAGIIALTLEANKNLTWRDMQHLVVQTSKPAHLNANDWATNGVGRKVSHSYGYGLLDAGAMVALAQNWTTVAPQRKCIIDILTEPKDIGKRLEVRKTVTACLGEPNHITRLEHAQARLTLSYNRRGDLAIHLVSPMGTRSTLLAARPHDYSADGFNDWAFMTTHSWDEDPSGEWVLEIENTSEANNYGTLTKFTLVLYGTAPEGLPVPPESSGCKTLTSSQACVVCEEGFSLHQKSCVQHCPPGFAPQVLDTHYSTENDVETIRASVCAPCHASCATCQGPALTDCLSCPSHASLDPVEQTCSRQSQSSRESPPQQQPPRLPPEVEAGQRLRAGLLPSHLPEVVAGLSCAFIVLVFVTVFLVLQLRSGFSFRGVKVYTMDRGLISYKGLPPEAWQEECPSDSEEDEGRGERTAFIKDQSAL

On to CANGSWHLNSAGNASASA [HC369], for which the “furin cleavage Z-score” value is, setting by setting: (7.5 min) -0.0133 (inactive); (15 min) 2.38; (30 min) 0.739 (inactive).

In the case of CAHREVPCHRAGNASASA [HC2435], the “furin cleavage Z-score” value is -0.316 (inactive) (7.5 min), 1.36 (15 min) and 2.65 (30 min).

For the sequence CAVTKLPLAVAGNASASA [HC1460], the “furin cleavage Z-score” value reads like this: (7.5 min) -0.671 (inactive); (15 min) -0.455 (inactive); (30 min) 0.174 (inactive).

As to CARTPCSGSWAGNASASA [HC1833], the “furin cleavage Z-score” value is, setting by setting: (7.5 min) -0.828 (inactive); (15 min) -0.942 (inactive); (30 min) -0.629 (inactive).

For CASGGPLLCPAGNASASA [HC743], the “furin cleavage Z-score” value is 0.483 (inactive) (7.5 min), -0.364 (inactive) (15 min) and -1.12 (inactive) (30 min).

For CAKYSRSYRYAGNASASA [FS-937], the “furin cleavage Z-score” value (7.5 min) was -0.221 (inactive), the “furin cleavage Z-score” value (15 min) was -0.443 (inactive) and the “furin cleavage Z-score” value (30 min) was 0.667 (inactive).

With CADQERKARYAGNASASA [FS-758], the “furin cleavage Z-score” value (7.5 min) was -0.446 (inactive), the “furin cleavage Z-score” value (15 min) is 0.477 (inactive) and the “furin cleavage Z-score” value (30 min) was 0.913 (inactive).

As to CANKFRTKRYAGNASASA [FS-695], the “furin cleavage Z-score” value by setting is: (7.5 min) 9.46 (active); (15 min) 8.84 (active); (30 min) 7.04 (active).

Take CASGGRTKRYAGNASASA [FS-191]: the “furin cleavage Z-score” value is, setting by setting: (7.5 min) 8.8 (active); (15 min) 10.7 (active); (30 min) 9.18 (active).

In the case of CARVTAILSSAGNASASA [HC1132], the “furin cleavage Z-score” value runs as follows: (7.5 min) 1.14; (15 min) 0.277 (inactive); (30 min) -0.773 (inactive).

For the sequence CARRSRSSYTAGNASASA [FS-3070], the “furin cleavage Z-score” value (7.5 min) was -0.67 (inactive), the “furin cleavage Z-score” value (15 min) was 0.865 (inactive) and the “furin cleavage Z-score” value (30 min) came out at 2.05.

As for CARAARHVVAAGNASASA [FS-1988], the “furin cleavage Z-score” value (7.5 min) was 0.916 (inactive), the “furin cleavage Z-score” value (15 min) came to 2.53 and the “furin cleavage Z-score” value (30 min) was 4.88 (active).

Consider CARRSRSPRTAGNASASA [FS-3069], for which the “furin cleavage Z-score” value is 8.32 (active) (7.5 min), 10.6 (active) (15 min) and 7.67 (active) (30 min).

In the case of CARAARSRGAAGNASASA [FS-2324], the “furin cleavage Z-score” value (7.5 min) was -0.759 (inactive), the “furin cleavage Z-score” value (15 min) is -0.113 (inactive) and the “furin cleavage Z-score” value (30 min) is -0.259 (inactive).

Consider CASRSRSPRPAGNASASA [FS-1283], for which the “furin cleavage Z-score” value was -0.34 (inactive) (7.5 min), 0.132 (inactive) (15 min) and -0.275 (inactive) (30 min).

Turning to CARGPRAVSTAGNASASA [FS-2334], the “furin cleavage Z-score” value (7.5 min) is 0.54 (inactive), the “furin cleavage Z-score” value (15 min) was 0.906 (inactive) and the “furin cleavage Z-score” value (30 min) was found to be 1.4.

Take CARRVRIVSRAGNASASA [FS-1923]: the “furin cleavage Z-score” value was -0.897 (inactive) (7.5 min), 0.174 (inactive) (15 min) and 1.35 (30 min).

On to CARCPRQVSTAGNASASA [FS-3216], for which the “furin cleavage Z-score” value is, setting by setting: (7.5 min) 4.16 (active); (15 min) 3.66 (active); (30 min) 6.67 (active).

On to CARRSRDVSCAGNASASA [FS-2519], for which the “furin cleavage Z-score” value (7.5 min) was 4.17 (active), the “furin cleavage Z-score” value (15 min) is 5.01 (active) and the “furin cleavage Z-score” value (30 min) was 5.69 (active).

Take CADFEVVTSTAGNASASA [HC2287]: the “furin cleavage Z-score” value (7.5 min) was 0.0621 (inactive), the “furin cleavage Z-score” value (15 min) is -1.1 (inactive) and the “furin cleavage Z-score” value (30 min) was -1.43 (inactive).

Take CARAARGTIGAGNASASA [FS-2879]: the “furin cleavage Z-score” value was -0.0204 (inactive) (7.5 min), -0.846 (inactive) (15 min) and 0.286 (inactive) (30 min).

Turning to CARRSRKVGSAGNASASA [FS-2455], the “furin cleavage Z-score” value is -0.487 (inactive) (7.5 min), 0.947 (inactive) (15 min) and 0.792 (inactive) (30 min).

Consider CAEVPCHTPSAGNASASA [HC2378], for which the “furin cleavage Z-score” value runs as follows: (7.5 min) 0.816 (inactive); (15 min) 0.745 (inactive); (30 min) 1.13.

As to CAAGYSGGDIAGNASASA [HC1647], the “furin cleavage Z-score” value is -1.51 (inactive) (7.5 min), -1.76 (inactive) (15 min) and -1.36 (inactive) (30 min).

For the sequence CARAARFAKTAGNASASA [FS-1885], the “furin cleavage Z-score” value is -1.44 (inactive) (7.5 min), 0.407 (inactive) (15 min) and 0.00762 (inactive) (30 min).

In the case of CARRSRNVSTAGNASASA [FS-2083], the “furin cleavage Z-score” value was 1.86 (7.5 min), 4.41 (active) (15 min) and 5.4 (active) (30 min).

With CARRSRSSSRAGNASASA [FS-2600], the “furin cleavage Z-score” value by setting is: (7.5 min) 0.0891 (inactive); (15 min) 0.74 (inactive); (30 min) 0.299 (inactive).

CARAARVPRTAGNASASA [FS-1476]: the “furin cleavage Z-score” value reads like this: (7.5 min) 7.67 (active); (15 min) 5.53 (active); (30 min) 4.3 (active).

With CARRFRVVSGAGNASASA [FS-1774], the “furin cleavage Z-score” value runs as follows: (7.5 min) 0.247 (inactive); (15 min) -0.792 (inactive); (30 min) -0.178 (inactive).

CARAARRAAGAGNASASA [FS-1678]: the “furin cleavage Z-score” value (7.5 min) is -0.697 (inactive), the “furin cleavage Z-score” value (15 min) was -0.053 (inactive) and the “furin cleavage Z-score” value (30 min) was -1.33 (inactive).

For the sequence CARGSLLSPRAGNASASA [HC735], the “furin cleavage Z-score” value (7.5 min) is 0.168 (inactive), the “furin cleavage Z-score” value (15 min) is -0.587 (inactive) and the “furin cleavage Z-score” value (30 min) is -0.591 (inactive).

In the case of CADNTTTSSEAGNASASA [HC1342], the “furin cleavage Z-score” value (7.5 min) was -1.15 (inactive), the “furin cleavage Z-score” value (15 min) was 0.112 (inactive) and the “furin cleavage Z-score” value (30 min) is -0.634 (inactive).

On to CARNKRTCSAAGNASASA [FS-2160], for which the “furin cleavage Z-score” value is, setting by setting: (7.5 min) 2.24; (15 min) 3.57 (active); (30 min) 2.82.

As to CARNKRTCSEAGNASASA [FS-2161], the “furin cleavage Z-score” value is 4.64 (active) (7.5 min), 4.66 (active) (15 min) and 4.26 (active) (30 min).

As to CAGSATLCSAAGNASASA [HC294], the “furin cleavage Z-score” value is -0.289 (inactive) (7.5 min), -0.124 (inactive) (15 min) and -0.454 (inactive) (30 min).

As to CAEVPCHRHSAGNASASA [HC2395], the “furin cleavage Z-score” value is 0.115 (inactive) (7.5 min), 0.712 (inactive) (15 min) and 1.03 (30 min).

In the case of CAECHSTDATAGNASASA [HC819], the “furin cleavage Z-score” value (7.5 min) is -0.594 (inactive), the “furin cleavage Z-score” value (15 min) was -1.11 (inactive) and the “furin cleavage Z-score” value (30 min) is 0.253 (inactive).

CALFAGVDAEAGNASASA [HC349]: the “furin cleavage Z-score” value (7.5 min) is -0.796 (inactive), the “furin cleavage Z-score” value (15 min) was -0.738 (inactive) and the “furin cleavage Z-score” value (30 min) was -0.0117 (inactive).

On to CALGDREKRDAGNASASA [FS-548], for which the “furin cleavage Z-score” value by setting is: (7.5 min) 4.49 (active); (15 min) 4.22 (active); (30 min) 4.54 (active).

Consider CAASAVLKRDAGNASASA [FS-751], for which the “furin cleavage Z-score” value runs as follows: (7.5 min) 0.168 (inactive); (15 min) -1.94 (inactive); (30 min) 1.16.

As to CAASGREGRDAGNASASA [FS-402], the “furin cleavage Z-score” value was -0.371 (inactive) (7.5 min), -0.657 (inactive) (15 min) and -0.187 (inactive) (30 min).

On to CAFSAREKRDAGNASASA [FS-587], for which the “furin cleavage Z-score” value reads like this: (7.5 min) 10.7 (active); (15 min) 11.3 (active); (30 min) 9.1 (active).

For the sequence CAIKDRNKRDAGNASASA [FS-251], the “furin cleavage Z-score” value reads like this: (7.5 min) 11.9 (active); (15 min) 10.9 (active); (30 min) 8.42 (active).
